NTMT1 inh: inhibitors of human N-terminal methyltransferase NTMT1. Q9BV86. NTMT1 MTase-Glo SAH luminescence, purified enzyme. Potency, µM (doses to about 114 µM), without a hit: top-dose activity change, negative = inhibition, actives largely listed as inhibitors. actives 2.5% (n = 59,000). AID 1645870;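 also: potency is read from the fitted curve at half-maximal effect; plate controls were DMSO vehicle for no effect and no enzyme for full effect; nearly all actives have a fitted effect of over 65% in size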
Target sequence (Q9BV86 whole entry, looked up): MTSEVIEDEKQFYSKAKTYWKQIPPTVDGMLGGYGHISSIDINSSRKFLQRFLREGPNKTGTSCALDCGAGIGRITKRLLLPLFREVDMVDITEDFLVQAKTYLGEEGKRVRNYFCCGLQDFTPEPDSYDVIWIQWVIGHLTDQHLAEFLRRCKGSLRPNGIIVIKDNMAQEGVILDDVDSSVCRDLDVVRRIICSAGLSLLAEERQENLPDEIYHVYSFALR
GPR32 ag: agonists of human resolvin D1 receptor DRV1 (GPR32) | O75388 | CHO-K1 GPR32 beta-arrestin PathHunter luminescence, 90 min; zero percent set by DMSO-only wells | activation, % at 76.9 µM | AID 1346428 | actives 2.5% (n = 48,000);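 active = activation of at least 60% and not above a set upper limit, about 1 call in 100 departs from these limits; inconclusive = activation of 40% to 60%, or above that upper limit; inactive = activation under 40%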; also: 0% is about no effect
Target sequence (O75388 whole entry, looked up): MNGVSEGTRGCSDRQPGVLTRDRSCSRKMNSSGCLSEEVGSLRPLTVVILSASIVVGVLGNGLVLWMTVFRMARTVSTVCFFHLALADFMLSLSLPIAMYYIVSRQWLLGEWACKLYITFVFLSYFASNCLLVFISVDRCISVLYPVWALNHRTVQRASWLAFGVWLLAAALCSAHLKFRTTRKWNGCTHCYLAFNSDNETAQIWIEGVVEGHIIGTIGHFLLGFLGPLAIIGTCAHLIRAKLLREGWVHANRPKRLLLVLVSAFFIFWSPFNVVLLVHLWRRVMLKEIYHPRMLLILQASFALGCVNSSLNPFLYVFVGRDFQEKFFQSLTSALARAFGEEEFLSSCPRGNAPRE
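Using DMSO wells as EC0, agonist-induced signal was taken as chemiluminescence from beta-Gal reconstituted upon beta-arrestin recruitment to GPR32 in CHO-K1 cells after 90 min compound treatment.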
HTT prom inh: inhibits huntingtin promoter activity. actives 0.93% (n = 48,000). AID 1508623. Potency, µM (highest dose often 57.5 µM), for inactives: at the top dose activity change, negative = inhibition, actives largely listed as inhibitors. HEK293 HTT promoter firefly luciferase reporter, 24 h; also: potency is read from the fitted curve at half-maximal effect; nearly all actives have a fitted effect of over 50% in size
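Firefly luciferase readout (Dual-Glo, 10 min RT) after 24 h, 37 °C compound exposure (final up to 57.5 uM) of HEK293 reporter cells cultured 24 h beforehand; PTC124 at 50 uM final as control inhibitor; activity scaled vehicle 0%, zero RLU -100%.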
HTT-AS promoter: HTT-AS promoter activation. HEK293 HTT-AS promoter firefly luciferase reporter, 24 h; response scale: percent change from vehicle, -100% = no light. Potency, µM (top dose mostly 57.5 µM), without a hit: top-dose activity change, positive = activation, most hits filed as activators. actives 0.24% (n = 48,000). AID 1508624; also: potency is read from the fitted curve at half-maximal effect; nearly all actives have a fitted effect of over 55% in size
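Firefly luciferase signal from promoter-reporter HEK293 cells was scaled between vehicle (0%) and zero RLU (-100%). Compounds were tested at final concentrations of up to 57.5 uM over 24 h at 37 degrees C. PTC124 at 50 uM final served as control inhibitor.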
SKOV3 invasion: inhibitors of ovarian cancer cell adhesion and invasion in omental model; SKOV3ip1-GFP adhesion/invasion on 3D omental model, fluorescence; Potency, µM (doses to about 45.8 µM), inactives show at the highest dose activity change, negative = inhibition, hits mostly inhibitors; AID 1963576; actives 0.1% (n = 46,000);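 also: potency is read from the fitted curve at half-maximal effect; plate controls were DMSO wells for no effect and tomatine positive control wells for full effect; nearly all actives have a fitted effect of over 65% in size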
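qHTS, 4-pt dose (0.36-46 umol/L); SKOV3ip1-GFP, 1,200 cells/well, no FBS; primary omental fibroblast/mesothelial co-culture 48 h pre-grown; 2 h RT + 16 h 37 C; PBS wash, 4% PFA; GFP count 488/509 nm.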
* hit, by the source's call; i = inactive; ? = inconclusive; . = not tested or not shown; ! = repeats disagree; [ ] = remark or other dose. An excerpt weighted towards active compounds, which were near 4.5% of everything screened. Unless noted, calls follow the shape of the dose curve; as a rule, active = well fitted curve in the direction sought with a large enough effect; inconclusive = small, poorly fitted or top-dose-only effect, or another doubt; inactive = no such curve, though single readings can be large; an effect the other way counts as inactive or inconclusive.

SMILES	NTMT1 inh	GPR32 ag	HTT prom inh	HTT-AS promoter	SKOV3 invasion
CC(C)(C)c1ccc(C(=O)NNc2ncnc3c2cnn3-c2ccc(Cl)cc2)cc1	29%	26	?	-33%	8%
Cc1cccc(N(CC(=O)NCCSc2ccc(Cl)cc2)S(=O)(=O)c2ccccc2)c1C	-3%	-22	?	-27%	-2%
O=C(O)c1cccc(Nc2ncnc3ccc(Br)cc23)c1	20%	11	-7%	-13%	0%
COC(=O)c1ccc(NC(=O)CC2Nc3cc(C)c(C)cc3NC2=O)cc1 (stereo not given)	29%	-47	25µM*	-76%	4.5µM*
Cc1csc(CNc2ncnc3ccc(-c4ccco4)cc23)c1	7%	.	.	.	.
COc1ccc(OC)c(NC(=O)C2CCN(S(=O)(=O)c3ccc4c(c3)CCCC(=O)N4)CC2)c1	2%	72*	-12%	-14%	-13%
Cn1cc(C2=C(c3c4n(c5ccccc35)CCC(CN)C4)C(=O)NC2=O)c2ccccc21 (stereo not given)	40µM*!	.	?	24%	-22%
O=C(Nc1ccc(O)c2ncccc12)c1ccccc1F	12%	.	.	.	.
CCCc1nnc(NC(=O)Nc2ccccc2Cl)s1	9%	-17	48%	3.5µM*	2%
COc1ccc2oc(=O)c(C(=O)NCCc3c(C)[nH]c4ccc(C)cc34)cc2c1	7%	-1	?	-28%	i
COc1ccc(Cl)cc1Nc1sc(C(=O)c2ccccc2)c(N)c1C(=O)Nc1ccccc1	-8%	-97	28µM*	-29%	?
CNC(=O)CN1CCC(Oc2cc3c(Nc4cccc(Cl)c4F)ncnc3cc2OC)CC1	35µM*	.	?	-26%	-21%
O=C(NCC(c1ccc2c(c1)OCO2)N1CCOCC1)c1ccccc1 (stereo not given)	7%	-15	-16%	-5%	?
O=C(COc1ccc(Cl)cc1)NCCc1csc(-c2ccc(F)cc2)n1	21%	109*	?	-23%	4%
O=C(Nc1ccc2oc(-c3cccnc3)nc2c1)c1ccc(-c2ccc(OC(F)(F)F)cc2)o1	50µM*	30	-21%	-11%	7%
Cc1cc(Nc2cccc(C(F)(F)F)c2)nc2ccc(NC(=O)c3cccnc3)cc12	3%	19	?	-93%	11µM*
Cc1ccc(Cl)cc1N1CCN(C(=O)C2CCCN(Cc3nc(-c4cccc(Cl)c4)oc3C)C2)CC1 (stereo not given)	2%	8	35µM*	-46%	?
Cc1ccc(C(Nc2ccccn2)c2ccc3cccnc3c2O)cc1 (stereo not given)	10%	?	?	-48%	-28%
Cc1nc2cc(-c3cccc(F)c3)nn2c(C)c1CCC(=O)Nc1ccccc1C(N)=O	?	-1	2.2µM*	-71%	-2%
CCCCNC(=O)c1ccc2c(c1)N=C(CC)c1ccccc1S2	21%	-23	?	-41%	6%
CCCn1ccc2c(OCC(=O)Nc3ccc(OC)c(OC)c3)cccc2c1=O	14%	86*	-16%	-41%	6%
CC(=O)c1cccc(NC(=O)CCn2nc(C)c(S(=O)(=O)N(C)C)c2C)c1	-4%	-10	?	-28%	-8%
CCN(CCCNC(=O)c1cc2c(=O)n(CC)c3ccccc3c2s1)c1ccccc1	?	5	-11%	-25%	22%
CCC1=C[C@@H]2CN(C1)Cc1c([nH]c3ccccc13)[C@@](C(=O)OC)(c1cc3c(cc1OC)N(C)[C@@H]1[C@@](O)(C(=O)OC)[C@H](OC(C)=O)[C@]4(CC)C=CCN5CC[C@]31[C@@H]54)C2	17µM*	.	?	-32%	9%
NC1CCC(Nc2nc(Nc3ccc(C(=O)N4CCCCC4)cc3)c3ncn(-c4cccc(F)c4)c3n2)CC1 (stereo not given)	40µM*	.	4%	?	-4%
SMILES	NTMT1 inh	GPR32 ag	HTT prom inh	HTT-AS promoter	SKOV3 invasion
CC(CNC(=O)c1cnn(-c2ccc(F)cc2)c1-n1cccc1)c1ccccc1 (stereo not given)	79µM*	12	?	-45%	i
O=C(Nc1nc2n(n1)C(c1ccccc1)C=C(c1ccc(Cl)cc1)N2)c1ccco1 (stereo not given)	6%	-2	?	-25%	-7%
CCN(CC)C(=O)c1ccc2c(c1)N(Cc1ccc(C(F)(F)F)cc1)C(=O)c1ccccc1S2	-12%	87*	-23%	-21%	-27%
Cc1ccc([N+](=O)[O-])cc1S(=O)(=O)N(C)/N=C\c1cnc2ccc(Br)cn12	4%	.	.	.	.
Cc1ccc2cc3cc(C(=O)N4CCN(c5cccc(C(F)(F)F)c5)CC4)sc3nc2c1	13%	4	3%	1%	i
O=C1Cc2cc(S(=O)(=O)N3CCN(c4ccc(F)cc4)CC3)ccc2N1	-5%[228 µM]	.	.	.	.
COc1ccc(NC(=O)c2ccc(-c3nc(CSc4ccc(C)cc4)c(C)o3)cc2)cc1Cl	-3%	-4	4.5µM*	-8%	1%
CCc1c(C)nc2nncn2c1NCc1ccc(Cl)cc1	2%	66*	?	-44%	19%
CCCNC(=O)c1cnn2c(C)c(Cc3c(C)cc(C)cc3C)c(C)nc12	5%	-3	5µM*	-47%	-2%
Cc1ccc(C2CCN(C(=O)c3cnn(-c4ccc(C)c(C)c4)c3C3CCN(C(=O)OC(C)(C)C)CC3)C2)cc1 (stereo not given)	13%	-8	0%	-3%	i
CCCC1=Nc2cc(C(=O)NCCOC)ccc2Sc2ccccc21	-9%	-25	?	-38%	i
Cc1nnc(NC(=O)c2nc(S(=O)(=O)Cc3ccccc3)ncc2Cl)s1	6%	81*	?	-93%	?
C=CC(=O)Nc1cc(Nc2ncc(Cl)c(-c3c[nH]c4ccccc34)n2)c(OC)cc1N(C)CCN(C)C	20µM*	.	.	.	.
Fc1ccc(-c2noc3ncnc(NCC4CCN(Cc5ccc(Cl)cc5)CC4)c23)cc1	-21%	?	-28%	-31%	-12%
COc1cc(-c2ccno2)ccc1S(=O)(=O)N1CCN(c2ccccc2)CC1	-21%	-4	-17%	-20%	1%
Cc1cc2c(s1)c1cnn(Cc3ccc(Cl)c(Cl)c3)c(=O)c1n2C	-16%	.	.	.	.
N#Cc1cnc(NS(=O)(=O)c2ccc(NC(=O)Cc3ccc(Cl)c(Cl)c3)cc2)s1	79µM*	.	.	.	.
CN(C)CCCNc1cc(N2CCN(C3CCCCC3)CC2)c2noc3c2c1C(=O)c1ccccc1-3	11µM*	-5	-3%	-18%	?
COc1ccc(-c2nc3ccccc3o2)cc1NC(=O)c1cccnc1	-6%	86*	-5%	9%	8%
